Each structure is given as a SMILES string. The whole screen tested about 4,100 compounds, of which about 1,600 (39%) were called active. Inconclusive results (about 25%) are left out. Calls come from the whole dose curve; as a rule, active = well fitted inhibition curve with a large enough effect; inconclusive = small, poorly fitted or top-dose-only effect; inactive = no such curve, though single readings can be large or run the other way. The list shows a part of the results.

62 molecules from PubChem BioAssay AID1347416 (National Center for Advancing Translational Sciences (NCATS), 2020) can be followed below.
Potency is the fitted concentration of half-maximal effect.

The assay is described as follows: qHTS Validation assay for Inhibitors of Plasmodium falciparum Dd2 growth in vitro. Note: nearly all actives have a fitted effect of over 70% in size. To be noted: P. falciparum Dd2 in RBCs, SYBR Green growth, 72 h; series mostly up to 28.7 µM. The method, boiled down: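 P. falciparum Dd2-infected red blood cells (2.5% hematocrit, 0.3% parasitemia) grown 72 h at 37 °C under 5% O2 with compounds in a titration, 29 uM to 0.5 nM final. Growth read as SYBR Green-1 fluorescence after ~16 h lysis; artesunate 300 nM as positive control.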
Background: qHTS replaces the single test concentration by a dilution series.
As for `NC(Cc1ccccc1)C(=O)N1CCC2(CC1)CN(C(=O)c1ccc(Cl)cc1)CCO2` (configuration not stated), the Potency was 0.842 µM (active).

Consider `C[C@H](C(=O)N1CCCC1)C1CC[C@@]2(C)Cc3sc(NC(=O)C4CC4)nc3[C@@H](C)[C@@H]2[C@H]1O` (some centres not stated), for which the Potency result was “inactive”.

`Cc1ccc(-c2nn(-c3ccccc3)c3[nH]c(=O)c(CNCc4ccccc4)cc23)cc1`: the Potency was 0.422 µM (active).

Take `CCOC(=O)c1c(C)oc2nc(C)nc(Nc3ccc(CC)cc3)c12`: the Potency is 7.5 µM (active).

On to `Cc1noc(C)c1-c1cc2c(cc(C)n2C)c(NCCN(C)C)n1`, for which the Potency entry is “inactive”.

In the case of `O=[S+]1([O-])NCC2(CCN(CC3CC3)CC2)Nc2ccccc21`, the Potency entry is “inactive”.

In the case of `CC(C)CN(Cc1cc(=O)oc2cc3c(cc12)CCCC3)CC(C)C`, the Potency is 15 µM (active).

As for `COc1cc(C)ccc1OCCSc1nc2ccc(NC(=O)c3ccc(F)cc3)cc2s1`, the Potency was 10.6 µM (active).

On to `c1ccc([C@H]2CN3CCSC3=N2)cc1`, for which the Potency entry was “inactive”.

As for `COc1cccc(C2C(C(=O)Nc3ccc(C)cc3C)=C(C)Nc3c(C(=O)Nc4ccccc4)cnn32)c1` (configuration not stated), the Potency is 2.11 µM (active).

For `CCCn1c(=N)c(C(=O)NC2CCCC2)cc2c(=O)n3cccc(C)c3nc21`, the Potency is 5.96 µM (active).

As to `O=c1[nH]c(C2CCCN(Cc3ccccn3)C2)nn1-c1ccc(Cl)cc1` (configuration not stated), the Potency was 2.37 µM (active).

Regarding `Cc1ccc(S(=O)(=O)NC[C@H]2O[C@H](Cc3cc(-c4cccc(O)c4)on3)CC[C@@H]2O)cc1`, the Potency result is “inactive”.

`CCN(CC)c1ccc2oc(=O)c(C)nc2c1`: the Potency is 6.68 µM (active).

For `Cc1ccc(C2Cn3nnc(-c4noc(-c5nn(C)c6ccccc56)n4)c3CO2)cc1` (configuration not stated), the Potency result was “inactive”.

In the case of `Cc1nc(-c2ccc(F)cc2)n(CC(=O)Nc2cccc(Cl)c2)c(=O)c1CCO`, the Potency is 15 µM (active).

As for `CC(=O)Nc1cc(-c2ccccc2)ccc1O`, the Potency was 4.73 µM (active).

Regarding `CC(C)(C)NC(=S)Nc1ccc(Nc2ccccc2)cc1`, the Potency entry is “inactive”.

In the case of `O=C(CCS(=O)(=O)c1cc(Br)cc2c1N(C(=O)C1CC1)CC2)N1CCN(c2cccc(Cl)c2)CC1`, the Potency is 13.3 µM (active).

Take `Cc1cccc(OCC(=O)NC2CCN(C(=O)c3cc4c(=O)[nH]c(C)cn4n3)CC2)c1`: the Potency result was “inactive”.

In the case of `CCCNC(=O)N1CCC(N2C(=O)[C@H](OCCOC)[C@@H]2c2ccncc2)CC1`, the Potency result was “inactive”.

On to `COc1cc(C(=O)NC2CCCc3c2[nH]c2c(Cl)cccc32)cc(OC)c1OC` (configuration not stated), for which the Potency is 2.11 µM (active).

With `Cc1nnc(NC(=O)C2c3ccccc3C(=O)N(CC(C)C)C23CCCCC3)s1` (configuration not stated), the Potency is 15 µM (active).

As to `COc1ccc(N2CCN(C(c3cc4ccc(C)cc4[nH]c3=O)c3nnnn3C3CCCC3)CC2)cc1` (configuration not stated), the Potency is 6.68 µM (active).

`COc1ccc(OC)c(S(=O)(=O)NCCc2sc(C)nc2C)c1`: the Potency entry was “inactive”.

As for `Cc1ccc(NC(=O)CSc2nc(-c3ccco3)cc(C(F)(F)F)n2)c(C)c1`, the Potency entry is “inactive”.

`COc1ccc(S(=O)(=O)N2CCN(C(=S)NC3CCCCC3)CC2)cc1`: the Potency was 6.68 µM (active).

As for `CC(C)c1ccc(-c2noc(SCC(=O)N3CCN(c4ccc(F)cc4)CC3)n2)cc1`, the Potency is 0.668 µM (active).

As for `O=C(Nc1ccc(Nc2ccncc2)cc1)c1ccc(Nc2ccnc3ccc([N+](=O)[O-])cc23)cc1[N+](=O)[O-]`, the Potency was 1.33 µM (active).

Take `COc1cc2nc(Nc3ccc(C)c(Cl)c3)nc(N)c2cc1OC`: the Potency is 2.11 µM (active).

For `O=c1cc(-c2cccnc2)oc2c(-c3ccccc3Oc3ccccc3)nccc12`, the Potency was 17.2 µM (active).

Consider `Cc1nn(C)cc1CN(C)C(=O)CC12CC3CC(CC(C3)C1)C2`, for which the Potency entry was “inactive”.

On to `Cc1c(C#N)c(N)nc(Cl)c1C#N`, for which the Potency entry is “inactive”.

With `Cc1ccc(O)c([C@H](CCN(C(C)C)C(C)C)c2ccccc2)c1`, the Potency was 4.22 µM (active).

As to `CCCc1cc(=O)oc2cc(C)cc(OCC(=O)NC3CC3)c12`, the Potency is 4.73 µM (active).

Turning to `COc1cccc(C(=O)Nc2cccc(-c3cn4c(C)csc4n3)c2)c1OC`, the Potency entry was “inactive”.

Regarding `COc1ccccc1-c1[nH]nc2ncc(-c3c(C)noc3C)nc12`, the Potency entry was “inactive”.

Regarding `O=C([C@@H]1C[C@H](Oc2ccccc2)CN1C(=O)c1cc2ccccc2[nH]1)N1CCCC1`, the Potency result was “inactive”.

With `COc1ccc(C(=O)NCc2nnc3ccc(-c4ccc(Cl)cc4)nn23)cc1F`, the Potency result is “inactive”.

With `CC(C)c1ccccc1OCC(O)CN(CC(O)COc1cccc2ccccc12)C(C)C` (configuration not stated), the Potency was 2.37 µM (active).

In the case of `CCOC(=O)c1c(CN2CCN(c3ccccc3)CC2)oc2cc(Br)c(O)cc12`, the Potency was 1.88 µM (active).

In the case of `CC(C)CN1C(=O)c2ccccc2C(C(=O)Nc2nccs2)C12CCCC2` (configuration not stated), the Potency was 8.41 µM (active).

In the case of `Nc1nc(-c2ccccn2)nc(N)c1Cc1ccccc1F`, the Potency is 13.3 µM (active).

As for `Cc1ccc(C)c(OCC(=O)Nc2cc(C(=O)O)cc(C(=O)O)c2)c1`, the Potency entry was “inactive”.

On to `COc1ccc(S(=O)(=O)N2CCC(Oc3ncccc3C(=O)N3CCOCC3)C2)cc1` (configuration not stated), for which the Potency result was “inactive”.

`Cn1c(=O)c(=O)n(C)c2cc(N3CCCC3)c(NC(=O)c3ccccc3F)cc21`: the Potency entry is “inactive”.

As to `CCNC(=S)N/N=C/c1sc(N2CCCCC2)nc1-c1cccs1`, the Potency is 0.668 µM (active).

Turning to `CC(=O)C1=C(c2ccccc2)N(C(C)=O)n2c(nnc2C2CCCCC2)S1`, the Potency is 4.22 µM (active).

Consider `CCCCc1cc(=O)oc2cc(C)cc(OCC(=O)Nc3cccnc3)c12`, for which the Potency is 0.596 µM (active).

In the case of `COc1ccc(-c2csc(NC(=O)C(CC(=O)O)N3CCOCC3)n2)cc1` (configuration not stated), the Potency result was “inactive”.

For the molecule `CCCN(CCC)CCCNc1ccc(C(=O)Nc2cccc(OC)c2)cc1[N+](=O)[O-]`, the Potency was 5.96 µM (active).

Consider `COc1cccc(NC(=O)Nc2cccc(C(=O)O)c2)c1`, for which the Potency entry was “inactive”.

For `CCn1ncc(CN2CCCC23CCN(c2cc(C)nc4ccccc24)CC3)c1C`, the Potency was 5.31 µM (active).

In the case of `O=C(Nc1ccccc1)c1cc2c(-c3ccccc3)nn(-c3ccccc3)c2s1`, the Potency is 3.35 µM (active).

For the molecule `CCN1CCN(c2nc(SC)nc3sc4c(c23)CC(C)(C)OC4)CC1`, the Potency entry was “inactive”.

For the molecule `CC(Sc1nc2sccc2c(=O)n1-c1ccccc1)C(N)=O` (configuration not stated), the Potency entry is “inactive”.

Take `COc1ccc(NC(=O)c2ccc3c(c2)n(C)c(=O)c2ccnn23)cc1OC`: the Potency entry is “inactive”.

Consider `COC1C(=O)N(c2cccc(F)c2)C12CCN(C(=O)c1cc3ccccc3[nH]1)CC2` (configuration not stated), for which the Potency entry was “inactive”.

As for `N=c1c2c3c(sc2ncn1Nc1ccccc1)CCC3`, the Potency is 3.35 µM (active).

As to `O=C1CCN(C2CCCC2)CCCC(c2nc(-c3cccnc3)no2)CCN1` (configuration not stated), the Potency entry was “inactive”.

As for `CCOc1cc(NC(=S)NC)c(OCC)cc1NC(=O)c1ccco1`, the Potency entry was “inactive”.

Turning to `O=C(c1cc2cc(Br)ccc2[nH]1)N1CCc2ccccc21`, the Potency result is “inactive”.
